# Measured values as given in the supplement of paper PMC10720658.
# ± gives the standard deviation of the averaged measurements.
# Test system: AEK1 (Tb927.3.2440)
# Experiment: percent reduction in TR-FRET probe signal relative to DMSO control; higher = stronger displacement of ATP-site probe (binding)
# Details: 1 µM; incubation time 1 h
row,SMILES,percent reduction in TR-FRET probe signal
1,CCN(CC)CCCC(C)Nc1ccnc2cc(Cl)ccc12.O=P(O)(O)O.O=P(O)(O)O (configuration not stated) [Chloroquine Phosphate],-15.1 ± 5.7%
2,N#Cc1ccc2[nH]c(O)c(-c3ccc(CN4CCOCC4)cn3)c2c1,-12.4 ± 8.1%
3,COc1ccc(-c2ccc3ncc4c(c3c2)n(-c2ccc(N3CCNCC3)c(C(F)(F)F)c2)c(=O)n4C)cn1.O=C(O)/C=C\C(=O)O,-5.09 ± 8.7%
4,CC(C)[C@H](CO)Nc1nc(Nc2cccc(Cl)c2)c2ncn(C(C)C)c2n1 [Purvalanol A],4.44 ± 18%
5,NC(=O)c1ccc(N(C(N)=O)c2c(F)cccc2F)nc1-c1ccc(F)cc1F,-4.77 ± 9.4%
6,Oc1cccc(-c2nc(N3CCOCC3)c3oc4ncccc4c3n2)c1,-5.8 ± 6.4%
7,Cc1cc(F)c(Nc2ncnc3cc(OCc4ccccc4)ccc23)cc1O.Cl,29.8 ± 17%
